What all share (conditions): mRNA level, 48 h; actives raise or lower the signal
Read-out in assay [1]: NAD(P)H dehydrogenase [quinone] 1 (NQO1), NQO1 (gene 1728)
Description: LTEA_HepaRG_NQO1: Life Technologies and Expression Analysis (LTEA) Assay for NAD(P)H dehydrogenase [quinone] 1 (NQO1) using HepaRG (AID 2283526). In short, it runs like this:
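Transcript induction or suppression is quantified by qRT-PCR in human HepaRG liver cells dosed for 48 hours. Eight half-log concentrations topping at 100 uM are used, with 0.5% DMSO as vehicle and baseline.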

Read-out in assay [2]: Nuclear factor erythroid 2-related factor 2 (Homo sapiens) (UniProt Q16236)
Description: LTEA_HepaRG_NFE2L2: Life Technologies and Expression Analysis (LTEA) Assay for Nuclear factor erythroid 2-related factor 2 (NFE2L2) Transcription Factor using HepaRG (AID 2283527).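 For outcome: TaqMan qRT-PCR transcript level normalised to ACTB GAPDH and POLR2A housekeeping genes.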 In short, it runs like this: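 HepaRG, 48 h dosing, 8-pt half-log series from 100 uM in 0.5% DMSO, duplicates. Read-out: NFE2L2 mRNA by qRT-PCR (ACTB/GAPDH/POLR2A normalization). Bidirectional curve fit vs DMSO baseline.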

Read-out in assay [3]: succinate dehydrogenase complex iron sulfur subunit B (SDHB), SDHB (gene 6390)
In words: LTEA_HepaRG_SDHB: Life Technologies and Expression Analysis (LTEA) Assay for succinate dehydrogenase complex iron sulfur subunit B (SDHB) using HepaRG (AID 2283528). The method in brief: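 Readout is SDHB transcript level by qRT-PCR, normalised to three housekeeping genes and fitted bidirectionally against 0.5% DMSO vehicle. Human HepaRG cells were treated for 48 h at up to 100 uM.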

Read-out in assay [4]: Signal transducer and activator of transcription 3 (Homo sapiens) (UniProt P40763)
Description: LTEA_HepaRG_STAT3: Life Technologies and Expression Analysis (LTEA) Assay for Signal transducer and activator of transcription (STAT3) using HepaRG (AID 2283529). In short, it runs like this: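 HepaRG, 48 h exposure, 8-pt half-log series (top 100 uM), 0.5% DMSO vehicle, duplicates. Readout: STAT3 transcript by Fluidigm qRT-PCR, housekeeping-normalized; bidirectional fit vs DMSO baseline.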

Read-out in assay [5]: solute carrier (SLCO1B1), SLCO1B1 (gene 10599)
Description: LTEA_HepaRG_SLCO1B1: Life Technologies and Expression Analysis (LTEA) Assay for solute carrier (SLCO1B1) using HepaRG (AID 2283530). In short, it runs like this:
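HepaRG, serum-free induction medium, 48 h dosing, 8-pt half-log from 100 uM, 0.5% DMSO vehicle, duplicates. Readout: SLCO1B1 mRNA, qRT-PCR, ACTB/GAPDH/POLR2A normalization; up or down fit vs DMSO.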

Read-out in assay [6]: sulfotransferase 2A1 (SULT2A1), SULT2A1 (gene 6822)
In words: LTEA_HepaRG_SULT2A1: Life Technologies and Expression Analysis (LTEA) Assay for sulfotransferase 2A1 (SULT2A1) using HepaRG (AID 2283531). The method in brief:
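Transcript levels of SULT2A1, quantified by qRT-PCR and normalized to three housekeeping genes, serve as the readout. Human HepaRG cultures receive test chemicals for 48 h at up to 100 uM in half-log steps, with 0.5% DMSO vehicle.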

Read-out in assay [7]: Transforming Growth Factor (TGFA), TGFA (gene 7039)
Description: LTEA_HepaRG_TGFA: Life Technologies and Expression Analysis (LTEA) Assay for Transforming Growth Factor (TGFA) using HepaRG (AID 2283532). In short, it runs like this: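 qRT-PCR read-out of TGFA transcript, normalized to three housekeeping genes, fitted bidirectionally against 0.5% DMSO baseline. Human HepaRG cultures received chemicals for 48 h at eight half-log concentrations, top 100 uM.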

Read-out in assay [8]: Transforming Growth Factor (TGFB1), TGFB1 (gene 7040)
In words: LTEA_HepaRG_TGFB1: Life Technologies and Expression Analysis (LTEA) Assay for Transforming Growth Factor (TGFB1) Transporter using HepaRG (AID 2283533). In short, it runs like this: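 HepaRG, 48 h post-plating, switched to serum-free induction medium; chemicals 100 uM top, half-log, 8 pts, 0.5% DMSO, dup; 48 h exposure; RNA → Fluidigm TaqMan qRT-PCR; norm ACTB/GAPDH/POLR2A; bidirectional fit vs DMSO.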

Read-out in assay [9]: TIMP1, TIMP1 (gene 7076)
Description: LTEA_HepaRG_TIMP1: Life Technologies and Expression Analysis (LTEA) Assay for TIMP1 using HepaRG (AID 2283534).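 Note: TaqMan qRT-PCR signal normalized to ACTB GAPDH and POLR2A housekeeping genes.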 The method in brief: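 Readout is TIMP1 mRNA level measured by qRT-PCR and normalized to three housekeeping genes. Human HepaRG cells were treated for 48 h in duplicate at eight concentrations up to 100 uM (0.5% DMSO); gain or loss fitted against DMSO.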

Read-out in assay [10]: Tumor necrosis factor receptor 1 (TNFRSF1A), TNFRSF1A (gene 7132)
Description: LTEA_HepaRG_TNFRSF1A: Life Technologies and Expression Analysis (LTEA) Assay for Tumor necrosis factor receptor 1 (TNFRSF1A) using HepaRG (AID 2283535). The method in brief:
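Read-out is TNFRSF1A transcript level by TaqMan qRT-PCR, normalized to three housekeeping genes, scored as gain or loss of signal versus 0.5% DMSO. Human HepaRG cells received test chemicals for 48 h at up to 100 uM (half-log series).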

Experimental findings from PubChem BioAssay (EPA / NIEHS) are described below.

By AC50 is commonly meant the midpoint of the concentration-response curve, whichever way the signal moves.

The source made the active and inactive calls. Rule for the calls: active = hit-call score of the fitted dose curve at least 0.9, where 1 is the maximum; inactive = score below 0.9.

Nuclear factor erythroid 2-related factor 2 (Homo sapiens), sequence (Q16236 whole entry, looked up): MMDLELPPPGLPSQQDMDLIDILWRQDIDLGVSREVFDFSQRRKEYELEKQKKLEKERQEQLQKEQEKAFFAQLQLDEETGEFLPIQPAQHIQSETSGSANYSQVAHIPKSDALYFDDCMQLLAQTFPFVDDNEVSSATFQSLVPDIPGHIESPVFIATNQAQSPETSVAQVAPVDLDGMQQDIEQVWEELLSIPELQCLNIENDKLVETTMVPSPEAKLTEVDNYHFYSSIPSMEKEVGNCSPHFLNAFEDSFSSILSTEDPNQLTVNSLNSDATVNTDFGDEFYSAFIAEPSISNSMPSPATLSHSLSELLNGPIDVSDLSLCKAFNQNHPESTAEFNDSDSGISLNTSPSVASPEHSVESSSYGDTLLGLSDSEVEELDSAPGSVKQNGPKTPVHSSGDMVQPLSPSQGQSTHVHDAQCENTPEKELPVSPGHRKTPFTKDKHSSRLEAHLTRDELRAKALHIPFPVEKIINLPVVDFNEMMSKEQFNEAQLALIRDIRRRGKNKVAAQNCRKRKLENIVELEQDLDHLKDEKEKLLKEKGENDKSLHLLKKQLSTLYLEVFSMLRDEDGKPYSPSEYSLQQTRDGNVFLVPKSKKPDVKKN
Signal transducer and activator of transcription 3 (Homo sapiens), sequence (P40763 whole entry, looked up): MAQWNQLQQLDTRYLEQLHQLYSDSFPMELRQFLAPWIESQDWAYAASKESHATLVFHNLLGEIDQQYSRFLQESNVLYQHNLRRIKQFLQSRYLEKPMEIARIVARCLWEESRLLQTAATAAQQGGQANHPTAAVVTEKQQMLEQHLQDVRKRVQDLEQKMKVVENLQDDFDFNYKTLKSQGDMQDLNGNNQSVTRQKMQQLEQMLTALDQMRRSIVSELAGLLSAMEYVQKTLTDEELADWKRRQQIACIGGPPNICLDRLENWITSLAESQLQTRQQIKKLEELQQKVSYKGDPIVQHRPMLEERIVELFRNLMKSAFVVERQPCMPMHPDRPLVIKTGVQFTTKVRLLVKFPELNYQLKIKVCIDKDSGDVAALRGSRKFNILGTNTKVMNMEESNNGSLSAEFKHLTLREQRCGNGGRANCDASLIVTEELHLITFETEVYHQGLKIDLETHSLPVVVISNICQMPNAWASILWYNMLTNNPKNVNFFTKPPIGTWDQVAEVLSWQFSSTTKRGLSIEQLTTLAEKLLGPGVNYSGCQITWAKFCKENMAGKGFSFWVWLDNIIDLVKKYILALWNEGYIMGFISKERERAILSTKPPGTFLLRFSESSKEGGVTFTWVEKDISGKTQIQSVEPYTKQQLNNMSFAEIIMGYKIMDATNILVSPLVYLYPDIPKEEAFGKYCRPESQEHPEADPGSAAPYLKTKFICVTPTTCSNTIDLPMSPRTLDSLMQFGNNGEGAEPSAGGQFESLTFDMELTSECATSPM

On to `ClC(Cl)=C(c1ccc(Cl)cc1)c1ccc(Cl)cc1`, for which the call in assay [1], in [2], in [3], in [4], in assay [5] and in [7] was inactive. In addition, the outcome in [8], in [9] and in [10] was inactive. Further, the AC50 in [6] is 12 µM (active).
As to `CCOCCOC(C)=O`, the outcome in assay [1], in assay [2], in assay [3], in [5], in assay [6] and in assay [7] was inactive. Further, the compound was classed as inactive in assay [8], in assay [9] and in [10].
With `ClC1=C(Cl)[C@]2(Cl)[C@@H]3[C@H]4C[C@H]([C@@H]5O[C@H]45)[C@@H]3[C@@]1(Cl)C2(Cl)Cl`, the compound was called inactive in assay [1], in assay [2], in assay [3], in [6], in assay [7] and in assay [8]. In addition, the call in assay [9] and in assay [10] was inactive. In addition, in [5], the AC50 was 13.8 µM (active).
For `O=C(N[C@H]1CN2CCC1CC2)c1cc2ccoc2cn1`, the result in assay [1], in [2], in [3], in [5], in [6] and in assay [7] was inactive. Also, the compound was called inactive in assay [8], in assay [9] and in [10].
For `c1ccc(-c2ccccc2)cc1`, the result in assay [1], in assay [2], in [3], in assay [5], in assay [6] and in assay [7] was inactive. Further, the result in assay [8], in [9] and in [10] was inactive.
`Cc1ccccc1CO[C@@H]1C[C@@]2(C(C)C)CC[C@]1(C)O2`: the result in assay [1], in [2], in assay [3], in [5], in assay [6] and in [7] was inactive. Further, the compound was called inactive in [8], in [9] and in assay [10].
Consider `CCCN(CCC)N=O`, for which the call in [1], in assay [2], in [3], in assay [5], in [6] and in assay [7] was inactive. Also, the compound was called inactive in assay [8], in assay [9] and in [10].
For `O=S(=O)(O)C(F)(F)C(F)(F)C(F)(F)C(F)(F)C(F)(F)C(F)(F)F`, the call in assay [1], in assay [5], in assay [6], in assay [7], in assay [8] and in assay [9] was inactive. In addition, the outcome in [10] was inactive. Further, the figures for the AC50 in assay [2] and in [3] were 0.979 µM (active) and 8.54 µM (active), respectively.
With `Oc1ccc(C(c2ccc(O)cc2)(C(F)(F)F)C(F)(F)F)cc1`, the AC50 in assay [1] was 78.9 µM (active); in [6] it was 88.4 µM (active); in [7], 82.4 µM (active); in assay [8], 76.5 µM (active). In addition, the result in assay [2], in assay [3], in [5], in assay [9] and in assay [10] was inactive.
In the case of `O=C(O)C(F)(F)C(F)(F)C(F)(F)C(F)(F)C(F)(F)C(F)(F)C(F)(F)C(F)(F)F`, the call in assay [1], in assay [3], in [9] and in assay [10] was inactive. Moreover, the AC50 in assay [2] is 74.9 µM (active); in [5], 90.8 µM (active); in [6], 77.4 µM (active); in assay [7] it was 67.1 µM (active); in assay [8] it was 73.5 µM (active).
For `CC(C)(c1ccccc1)c1ccc(O)cc1`, the result in assay [1], in assay [2], in [3], in [5], in assay [6] and in assay [7] was inactive. Also, the compound was classed as inactive in assay [8], in assay [9] and in assay [10].
As for `CCC(C)(c1ccc(O)cc1)c1ccc(O)cc1`, the result in assay [1], in assay [2], in assay [3], in [5], in assay [6] and in [7] was inactive. Further, the compound was classed as inactive in assay [8], in assay [9] and in assay [10].
Consider `CC#Cc1cc(C)nc(Nc2ccccc2)n1`, for which the compound was called inactive in assay [1], in assay [3], in assay [7], in [8], in [9] and in assay [10]. In addition, the results for the half-maximal activity concentration (AC50) in assay [2], in [5] and in [6] were 30.2 µM (active), 29.2 µM (active) and 5.75 µM (active), respectively.
With `Cc1cc(-c2ccc(N)c(C)c2)ccc1N`, the outcome in [1], in [2], in assay [3], in assay [5], in assay [6] and in assay [7] was inactive. Further, the outcome in [8], in assay [9] and in assay [10] was inactive.
Turning to `ClC1=C(Cl)[C@]2(Cl)[C@@H]3[C@@H]4C[C@@H]([C@H]5O[C@@H]45)[C@@H]3[C@@]1(Cl)C2(Cl)Cl`, the compound was classed as inactive in assay [1], in assay [3], in assay [5], in assay [6], in assay [7] and in [8]. In addition, the outcome in assay [9] and in assay [10] was inactive. Moreover, the AC50 in assay [2] was 0.0292 µM (active).
In the case of `C=CC(=O)NCNC(=O)C=C`, the call in assay [1], in [2], in [3], in [5], in [6] and in assay [7] was inactive. Further, the compound was called inactive in assay [8], in assay [9] and in assay [10].
